The source of these data is the supplement of paper PMC11732987, “Enantioselective OTUD7B fragment discovery through chemoproteomics screening and high-throughput optimisation” (Communications Chemistry, 2025).

What all share (assay): log2 ratio of Biotin-Ahx-Ub-VS probe labelling (fragment/DMSO); higher = less target engagement (more negative = stronger competition), active = hit call of the paper (q ≤ 0.05, log2 ratio ≤ -1)
Settings in all cases: compound concentration: 200 uM; treatment time: 3 h

In assay [1] the target is T1, USP19 (UniProt O94966).
T1 sequence (whole entry): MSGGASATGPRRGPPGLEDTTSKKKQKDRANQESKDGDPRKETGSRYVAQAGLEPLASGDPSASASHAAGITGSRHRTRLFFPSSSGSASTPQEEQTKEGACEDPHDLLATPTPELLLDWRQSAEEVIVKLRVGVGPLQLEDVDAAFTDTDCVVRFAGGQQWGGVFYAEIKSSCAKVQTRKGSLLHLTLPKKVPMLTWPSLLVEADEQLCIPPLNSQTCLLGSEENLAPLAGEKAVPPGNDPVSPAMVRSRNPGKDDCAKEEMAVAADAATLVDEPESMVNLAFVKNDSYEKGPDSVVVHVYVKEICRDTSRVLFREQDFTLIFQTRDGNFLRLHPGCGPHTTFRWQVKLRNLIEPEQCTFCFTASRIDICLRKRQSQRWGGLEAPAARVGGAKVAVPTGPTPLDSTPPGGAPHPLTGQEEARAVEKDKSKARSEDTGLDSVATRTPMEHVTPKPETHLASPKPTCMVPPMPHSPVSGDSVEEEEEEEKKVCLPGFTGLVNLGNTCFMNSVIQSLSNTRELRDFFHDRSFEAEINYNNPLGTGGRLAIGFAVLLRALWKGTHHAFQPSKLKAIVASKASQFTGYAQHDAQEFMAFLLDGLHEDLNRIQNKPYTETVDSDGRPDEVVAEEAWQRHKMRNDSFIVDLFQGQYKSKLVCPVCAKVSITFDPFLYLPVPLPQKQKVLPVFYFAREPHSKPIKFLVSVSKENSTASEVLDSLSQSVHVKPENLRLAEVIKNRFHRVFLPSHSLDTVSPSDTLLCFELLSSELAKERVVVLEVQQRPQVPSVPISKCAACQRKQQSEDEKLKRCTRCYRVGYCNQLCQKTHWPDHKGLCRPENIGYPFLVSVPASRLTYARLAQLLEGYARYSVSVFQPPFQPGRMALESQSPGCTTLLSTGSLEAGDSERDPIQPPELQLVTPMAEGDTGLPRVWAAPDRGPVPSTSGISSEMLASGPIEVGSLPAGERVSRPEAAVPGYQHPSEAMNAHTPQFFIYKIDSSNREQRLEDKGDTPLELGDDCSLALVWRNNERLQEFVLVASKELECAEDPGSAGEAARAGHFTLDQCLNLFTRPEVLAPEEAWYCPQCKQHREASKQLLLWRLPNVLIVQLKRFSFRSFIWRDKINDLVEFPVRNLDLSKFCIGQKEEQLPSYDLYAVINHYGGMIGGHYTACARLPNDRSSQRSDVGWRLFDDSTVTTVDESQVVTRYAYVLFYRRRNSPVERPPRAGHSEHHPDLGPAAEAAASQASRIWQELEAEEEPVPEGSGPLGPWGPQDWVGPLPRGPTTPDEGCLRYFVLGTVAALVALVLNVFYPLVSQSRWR
An outline of the steps:
(§1)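 The table lists average log2 ratios of fragment over vehicle, from an unpaired t-test on global-median-normalised Spectronaut label-free quantities. Proteins with ≥2 unique peptides were used. Samples were HEK293T lysate (495 µg) treated in triplicate with fragment at 200 µM or vehicle for 3 h, then with Biotin-Ahx-Ub-VS (0.5 µM final) for 1 h, with labelled DUBs NeutrAvidin-enriched and run by diaPASEF LC-MS/MS.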

Assay [2] concerns the target T2, USP22 (UniProt Q9UPT9).
T2 sequence (whole entry): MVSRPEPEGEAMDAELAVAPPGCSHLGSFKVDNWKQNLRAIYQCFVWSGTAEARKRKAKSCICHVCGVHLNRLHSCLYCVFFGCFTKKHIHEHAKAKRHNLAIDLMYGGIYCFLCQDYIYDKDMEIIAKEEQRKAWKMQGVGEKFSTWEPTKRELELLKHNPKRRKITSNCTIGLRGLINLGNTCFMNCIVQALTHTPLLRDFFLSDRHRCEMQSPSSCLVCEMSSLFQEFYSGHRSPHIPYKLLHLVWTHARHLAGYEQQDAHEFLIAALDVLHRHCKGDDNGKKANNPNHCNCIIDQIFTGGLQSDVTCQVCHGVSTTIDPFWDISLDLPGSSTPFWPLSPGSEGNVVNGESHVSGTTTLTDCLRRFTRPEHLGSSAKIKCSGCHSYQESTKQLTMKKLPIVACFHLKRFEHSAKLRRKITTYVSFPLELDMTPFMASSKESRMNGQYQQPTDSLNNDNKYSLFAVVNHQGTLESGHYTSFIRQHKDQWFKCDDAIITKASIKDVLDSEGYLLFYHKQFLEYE
In a few lines: as §1

Assay [3] concerns the target USP24 (UniProt Q9UPU5). In a few lines:
as §1

Assay [4] deals with T3, USP25 (UniProt Q9UHP3).
T3 sequence (whole entry): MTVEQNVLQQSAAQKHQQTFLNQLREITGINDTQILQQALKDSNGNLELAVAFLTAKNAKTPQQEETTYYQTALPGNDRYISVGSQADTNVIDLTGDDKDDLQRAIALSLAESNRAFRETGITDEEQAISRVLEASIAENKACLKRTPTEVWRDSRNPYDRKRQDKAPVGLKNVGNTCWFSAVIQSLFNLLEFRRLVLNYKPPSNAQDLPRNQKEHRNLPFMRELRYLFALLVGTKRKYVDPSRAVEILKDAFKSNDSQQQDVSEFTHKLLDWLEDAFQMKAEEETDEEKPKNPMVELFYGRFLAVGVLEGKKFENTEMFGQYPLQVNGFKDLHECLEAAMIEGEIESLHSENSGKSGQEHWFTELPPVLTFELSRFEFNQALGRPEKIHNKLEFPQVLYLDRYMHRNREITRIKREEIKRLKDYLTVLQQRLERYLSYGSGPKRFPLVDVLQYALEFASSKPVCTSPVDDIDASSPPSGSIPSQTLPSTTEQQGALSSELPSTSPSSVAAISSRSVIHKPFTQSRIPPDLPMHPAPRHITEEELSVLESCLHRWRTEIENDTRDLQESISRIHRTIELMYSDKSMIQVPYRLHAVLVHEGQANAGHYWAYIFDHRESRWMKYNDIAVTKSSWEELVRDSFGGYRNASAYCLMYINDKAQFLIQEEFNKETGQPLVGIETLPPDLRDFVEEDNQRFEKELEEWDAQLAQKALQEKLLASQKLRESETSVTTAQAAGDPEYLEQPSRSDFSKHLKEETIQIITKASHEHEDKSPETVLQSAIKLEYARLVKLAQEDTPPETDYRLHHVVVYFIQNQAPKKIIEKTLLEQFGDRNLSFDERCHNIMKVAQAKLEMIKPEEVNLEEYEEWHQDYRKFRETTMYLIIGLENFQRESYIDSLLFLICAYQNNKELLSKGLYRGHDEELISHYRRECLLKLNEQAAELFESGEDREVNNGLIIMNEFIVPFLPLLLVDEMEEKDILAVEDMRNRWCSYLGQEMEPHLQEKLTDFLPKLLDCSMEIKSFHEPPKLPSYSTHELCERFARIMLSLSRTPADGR
In a few lines:
as §1

Assay [5] deals with T4, USP28 (UniProt Q96RU2).
T4 sequence (whole entry): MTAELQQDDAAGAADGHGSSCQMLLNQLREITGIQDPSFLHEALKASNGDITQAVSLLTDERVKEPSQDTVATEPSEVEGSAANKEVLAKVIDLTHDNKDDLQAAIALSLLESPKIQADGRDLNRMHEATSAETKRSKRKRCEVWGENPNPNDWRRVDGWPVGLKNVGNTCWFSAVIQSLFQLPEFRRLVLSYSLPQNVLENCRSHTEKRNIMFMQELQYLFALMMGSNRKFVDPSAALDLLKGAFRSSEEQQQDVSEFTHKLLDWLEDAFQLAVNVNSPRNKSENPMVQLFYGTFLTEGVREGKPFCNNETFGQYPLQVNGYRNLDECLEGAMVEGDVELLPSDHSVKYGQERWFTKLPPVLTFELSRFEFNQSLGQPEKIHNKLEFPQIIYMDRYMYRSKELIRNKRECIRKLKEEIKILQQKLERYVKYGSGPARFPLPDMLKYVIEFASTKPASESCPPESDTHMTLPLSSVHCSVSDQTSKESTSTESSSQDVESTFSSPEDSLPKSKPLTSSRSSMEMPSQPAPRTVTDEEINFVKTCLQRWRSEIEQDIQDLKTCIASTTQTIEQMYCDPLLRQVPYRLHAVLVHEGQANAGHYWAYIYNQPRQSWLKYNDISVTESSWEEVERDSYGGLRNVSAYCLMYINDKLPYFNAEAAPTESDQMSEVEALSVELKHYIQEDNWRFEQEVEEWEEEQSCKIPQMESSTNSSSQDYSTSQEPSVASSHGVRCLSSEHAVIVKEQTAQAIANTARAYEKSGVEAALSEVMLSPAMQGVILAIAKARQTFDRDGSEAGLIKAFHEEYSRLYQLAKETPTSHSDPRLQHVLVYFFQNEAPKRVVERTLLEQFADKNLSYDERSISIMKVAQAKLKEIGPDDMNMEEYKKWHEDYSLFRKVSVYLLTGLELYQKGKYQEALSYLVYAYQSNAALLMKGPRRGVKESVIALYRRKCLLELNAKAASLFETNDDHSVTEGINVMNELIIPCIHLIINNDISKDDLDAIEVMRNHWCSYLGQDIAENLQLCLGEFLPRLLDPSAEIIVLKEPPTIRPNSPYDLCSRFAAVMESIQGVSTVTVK
An outline of the steps:
as §1

A number with no mark means an inactive call.

USP24, sequence (Q9UPU5 whole entry): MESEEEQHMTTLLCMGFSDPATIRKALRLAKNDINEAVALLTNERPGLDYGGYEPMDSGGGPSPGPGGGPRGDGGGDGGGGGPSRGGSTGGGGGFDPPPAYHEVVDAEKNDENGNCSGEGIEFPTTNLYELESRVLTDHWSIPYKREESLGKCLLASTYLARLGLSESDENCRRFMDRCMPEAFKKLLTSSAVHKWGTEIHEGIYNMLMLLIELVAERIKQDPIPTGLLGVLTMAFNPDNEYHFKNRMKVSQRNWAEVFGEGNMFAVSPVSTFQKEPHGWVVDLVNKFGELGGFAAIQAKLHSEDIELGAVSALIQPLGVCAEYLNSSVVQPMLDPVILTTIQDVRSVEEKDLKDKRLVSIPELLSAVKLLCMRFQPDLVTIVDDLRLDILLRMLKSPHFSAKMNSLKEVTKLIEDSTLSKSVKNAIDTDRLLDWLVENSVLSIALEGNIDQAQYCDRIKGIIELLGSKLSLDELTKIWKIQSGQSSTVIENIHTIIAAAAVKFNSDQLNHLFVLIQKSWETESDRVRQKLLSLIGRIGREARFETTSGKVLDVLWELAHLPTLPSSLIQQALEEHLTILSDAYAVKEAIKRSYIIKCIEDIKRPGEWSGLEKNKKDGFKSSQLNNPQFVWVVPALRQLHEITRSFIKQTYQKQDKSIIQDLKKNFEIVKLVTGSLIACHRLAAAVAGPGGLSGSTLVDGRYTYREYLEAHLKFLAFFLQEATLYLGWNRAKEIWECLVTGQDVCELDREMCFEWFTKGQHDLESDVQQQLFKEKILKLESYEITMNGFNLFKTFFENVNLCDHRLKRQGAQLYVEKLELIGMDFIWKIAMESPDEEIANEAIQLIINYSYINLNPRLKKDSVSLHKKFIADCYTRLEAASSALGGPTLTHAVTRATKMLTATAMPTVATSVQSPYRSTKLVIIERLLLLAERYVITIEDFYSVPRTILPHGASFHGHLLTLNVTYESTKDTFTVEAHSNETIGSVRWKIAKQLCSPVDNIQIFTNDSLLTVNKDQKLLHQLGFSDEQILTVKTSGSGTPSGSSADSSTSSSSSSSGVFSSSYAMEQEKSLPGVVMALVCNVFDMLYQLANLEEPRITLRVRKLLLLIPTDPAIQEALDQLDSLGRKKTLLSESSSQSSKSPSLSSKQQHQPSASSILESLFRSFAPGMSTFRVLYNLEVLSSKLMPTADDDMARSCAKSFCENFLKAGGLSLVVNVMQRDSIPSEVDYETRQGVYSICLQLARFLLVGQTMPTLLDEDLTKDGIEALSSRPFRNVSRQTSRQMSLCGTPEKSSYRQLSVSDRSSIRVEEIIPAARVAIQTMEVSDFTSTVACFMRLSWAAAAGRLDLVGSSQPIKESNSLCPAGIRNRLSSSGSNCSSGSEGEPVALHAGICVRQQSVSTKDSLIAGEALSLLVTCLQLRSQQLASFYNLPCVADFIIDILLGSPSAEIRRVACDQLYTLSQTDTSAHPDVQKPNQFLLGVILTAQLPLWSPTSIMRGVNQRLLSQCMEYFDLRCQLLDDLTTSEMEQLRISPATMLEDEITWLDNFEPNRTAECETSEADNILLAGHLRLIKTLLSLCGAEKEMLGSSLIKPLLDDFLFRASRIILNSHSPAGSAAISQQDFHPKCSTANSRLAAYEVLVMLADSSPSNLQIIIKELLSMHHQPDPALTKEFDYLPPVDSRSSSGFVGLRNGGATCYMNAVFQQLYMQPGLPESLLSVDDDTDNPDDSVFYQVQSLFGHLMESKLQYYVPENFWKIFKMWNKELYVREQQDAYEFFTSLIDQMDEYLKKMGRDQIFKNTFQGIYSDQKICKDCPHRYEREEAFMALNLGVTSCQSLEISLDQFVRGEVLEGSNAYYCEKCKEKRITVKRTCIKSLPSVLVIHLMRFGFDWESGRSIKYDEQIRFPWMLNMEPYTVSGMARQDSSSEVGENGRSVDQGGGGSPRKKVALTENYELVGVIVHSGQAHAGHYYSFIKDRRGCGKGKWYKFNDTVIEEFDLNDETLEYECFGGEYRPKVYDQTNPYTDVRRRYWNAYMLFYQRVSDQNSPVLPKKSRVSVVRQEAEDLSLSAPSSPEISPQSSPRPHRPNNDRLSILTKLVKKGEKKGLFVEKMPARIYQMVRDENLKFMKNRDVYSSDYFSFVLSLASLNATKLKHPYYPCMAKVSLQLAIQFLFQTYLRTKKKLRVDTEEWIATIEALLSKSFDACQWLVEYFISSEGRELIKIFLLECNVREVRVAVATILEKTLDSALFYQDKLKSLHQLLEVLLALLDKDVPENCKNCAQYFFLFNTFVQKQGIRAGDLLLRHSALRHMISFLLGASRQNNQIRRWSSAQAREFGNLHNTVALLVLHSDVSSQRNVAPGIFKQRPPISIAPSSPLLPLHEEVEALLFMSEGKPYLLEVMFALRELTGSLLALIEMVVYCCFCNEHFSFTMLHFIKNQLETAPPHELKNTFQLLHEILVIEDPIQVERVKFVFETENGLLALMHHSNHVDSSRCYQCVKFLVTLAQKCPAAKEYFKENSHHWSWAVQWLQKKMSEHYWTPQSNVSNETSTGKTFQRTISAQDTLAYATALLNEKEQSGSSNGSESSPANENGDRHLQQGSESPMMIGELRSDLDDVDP

For `O=C(CCl)Nc1cc(Cl)ccc1-n1cncn1`, the “log2 ratio of Biotin-Ahx-Ub-VS probe labelling” value in assay [1] was -0.987; in assay [2], -0.15; in assay [3], -1.34 (active); in assay [4] it was -1.65 (active); in assay [5], -2.34 (active).
